# High-throughput results deposited in PubChem BioAssay by several laboratories.
# An excerpt weighted towards active compounds, which were near 3.5% of everything screened.
# Mac1 fbg enh: increases human CD11b/CD18 adhesion to fibrinogen; K562 CD11b/CD18 adhesion to fibrinogen, ATPlite luminescence; activation, % at 10 µM; 0.07% of 93,000 active; P05107+P11215;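 active means 10 µM primary screen giving 50% or more activity, confirmed by 40% or more on retest at that dose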
# Mac1 fbg inh: inhibitors of human CD11b/CD18 binding to fibrinogen; 0.54% of 93,000 active; inhibition, % at 10 µM; P05107+P11215; K562 CD11b/CD18 adhesion to fibrinogen, ATPlite luminescence; Mn2+ added to activate the integrin;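 active means primary inhibition of 50% or more at 10 µM, then 40% or more on retest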
# ERa coact pot: enhances coactivator binding to human estrogen receptor alpha; P03372; TR-FRET ERalpha-LBD/SRC-Cy5 coactivator binding, 2 h; 100 = basal binding, no effect; AID 639; coactivator binding (% of control), % at 25.6 µM; 1.3% of 86,000 active; in the data active means activity above about 200%;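 further: binding measured in presence of low estradiol as agonist stimulus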
# ERb SRC1 inh: ER-beta (human) coactivator binding inhibition | inhibition, % at 25.6 µM | TR-FRET ER-beta LBD / SRC1-Cy5 peptide binding; receptor agonist-loaded with 1 µM estradiol | AID 633 | 1.3% of 86,000 active;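 active means compounds whose percent inhibition of the receptor-coactivator binding signal exceeds about 50% in the single-dose screen, limit read from the data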
# FAK inh: inhibitors of human focal adhesion kinase | biochemical FAK kinase activity assay | Q05397 | inhibition, %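 (tested at 7 µM)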 | 0.84% of 97,000 active; in the data active means inhibition above about 19%
# ERa coact inh: blocks coactivator binding to human estrogen receptor alpha; TR-FRET ER-alpha LBD / SRC-1 peptide, estradiol-bound; inhibition, % at 25.6 µM; 1.7% of 86,000 active; AID 629; in the data active means inhibition above about 50%
# Hits are given with their value; - = inactive; . = no result given; + = active, no number; [ ] = another dose, or the depositor's remark.
SMILES,Mac1 fbg enh,Mac1 fbg inh,ERa coact pot,ERb SRC1 inh,FAK inh,ERa coact inh
COc1ccc(NC(=O)Cn2nnc(-c3ccccc3NC(=O)c3cccs3)n2)cc1,-,-,237[fluorescence artefact?],-,-,-
Cc1ccc(C(=O)CN2CCC(NC(=O)C3CCCCC3)CC2)cc1,-,-,605[fluorescence artefact?],-,-,-
O=C(NNC(=O)c1sc2cccc(Cl)c2c1Cl)NC1CCCCC1,.,.,.,.,-,.
COc1ccccc1C1C2=C(N=C3SCC(=O)N31)c1ccccc1CC2 (stereo not given),-,-,-,-,-,-
COc1ccc(C(c2nnnn2CCc2ccccc2)N2CCN(C3CCCC3)CC2)cc1OC (stereo not given),-,-,-,93.2[fluorescence artefact?],-,-
CC(C)(C)c1nnc2sc(SC/C(O)=C(\C#N)c3nc4ccccc4[nH]3)nn2c1=O,-,-,-,62,-,69[fluorescence artefact?]
COc1nc2c(C)cccc2cc1-c1noc(-c2ccco2)n1,-,-,-,-,-,55[fluorescence artefact?]
COc1cccc(-c2ccc(-c3noc(-c4ccccc4F)n3)c(OC)n2)c1,-,-,-,-,-,-
Cc1nc(-c2cccc(S(=O)(=O)N3CCOCC3)c2)cs1,-,-,.,.,-,.
Cc1cc(C(F)(F)F)c2c(N)c(C(=O)Nc3cc(C)on3)sc2n1,-,-,214[fluorescence artefact?],-,-,-
CCc1nc(N)c(C#N)c(-c2ccncc2)c1C,-,-,-,-,-,-
O=C(c1cc2ncc(Br)cn2n1)N1CCN(C(=O)c2ccco2)CC1,-,-,-,51.7,-,61.5
COC(=O)C(C(C)=O)C1=C/C(=N\S(=O)(=O)c2ccc(C)cc2)c2ccccc2C1=O (stereo not given),-,66,-,-,-,-
COc1ccc(N2CCN(CCNC(=O)c3c(C)cc(=O)oc3C)CC2)cc1,.,.,.,.,-,.
CCOc1ccccc1-c1nc(-c2ccc(NC(=O)c3ccc(Br)o3)cc2)no1,-,-,384,-,-,-
Cc1ccc(-c2n[nH]c(=S)n2/N=C/C=C/c2ccccc2[N+](=O)[O-])cc1,-,-,323,-,-,53[fluorescence artefact?]
Cc1cc(N2C(=O)CC(N3CCN(c4ccc(C(=O)c5cccs5)cc4)CC3)C2=O)no1 (stereo not given),-,-,-,-,-,-
C=CCn1cnc2c(c1=O)c1nc3ccccc3nc1n2/N=C/c1cccc(OC)c1,-,-,-,-,.,68[fluorescence artefact?]
Cc1ccccc1Nc1nnc(SCC(=O)NC(=O)NCc2ccco2)s1,-,-,-,56.3[fluorescence artefact?],.,75.1
CC(C)(C)NC(=O)Cn1nnc(-c2ccccc2NC(=O)c2ccco2)n1,.,.,-,-,-,-
CCOC(=O)c1ccc(Cn2cnc3ccccc3c2=O)cc1,-,-,-,-,-,-
CCOC(=O)c1sc(NC(=O)c2c(C)nn(Cc3ccccc3)c2C)cc1C,-,-,202,-,-,-
COC(=O)Nc1sccc1C(=O)Nc1sccc1C(=O)OC,-,-,201,-,-,-
O=C1NCCCc2c1oc1ccc(O)cc21,-,-,-,-,-,-
Cc1onc(-c2ccccc2Cl)c1C(=O)NCc1ccco1,-,-,-,54,-,86[fluorescence artefact?]
SMILES,Mac1 fbg enh,Mac1 fbg inh,ERa coact pot,ERb SRC1 inh,FAK inh,ERa coact inh
CCn1cc(C(=O)Nc2cccc(C(=O)OC)c2)c(=O)c2ccc(C)nc21,-,-,-,-,.,-
CCn1cc(C(=O)NC2CCc3ccccc32)c(=O)c2ccc(C)nc21 (stereo not given),-,-,425[fluorescence artefact?],-,-,-
O=C(NCc1cccnc1)/C(=C\c1ccc(-c2ccc(Br)cc2)o1)S(=O)(=O)c1ccccc1,-,-,.,.,.,.
CN(CC(=O)NCCN1CCN(Cc2ccccc2)CC1)S(=O)(=O)c1cccc2nsnc12,.,.,764[fluorescence artefact?],-,-,-
O=C(CSc1nc(N2CCCCC2)nc(N2CCCCC2)n1)NC1CCCCC1,.,.,-,-,-,-
Cc1ccc(C(C#N)c2ccc(C(=O)c3ccc(F)cc3)cc2)cc1 (stereo not given),-,-,-,-,-,-
Clc1cccc(OCCn2cncn2)c1Cl,-,-,-,-,-,-
O=C(Nc1nncs1)C1COc2ccccc2O1 (stereo not given),-,-,-,-,-,-
O=C(Nc1nnc(-c2ccco2)s1)C1CCN(S(=O)(=O)c2ccc(Cl)cc2)CC1,-,-,410[fluorescence artefact?],-,-,-
N=c1c(C(=O)NCc2ccco2)cc2c(=O)n3ccccc3nc2n1CCc1ccccc1,-,-,-,50,-,81[fluorescence artefact?]
Cc1ccc2nc(N3CCN(S(=O)(=O)c4ccc(C)c(Cl)c4)CC3)c(C#N)cc2c1,-,-,244[fluorescence artefact?],50[fluorescence artefact?],-,-
CCc1ccc2nc(NC(=O)c3ccc4c(=O)[nH]c(CN5CCOCC5)nc4c3)sc2c1,-,-,-,-,-,69
COc1ccc(-n2c(SCC(=O)N3CCCC3)nc3c([nH]c4ccccc43)c2=O)cc1,.,.,-,60[fluorescence artefact?],.,87
Clc1ccc(-c2nn3c(-c4cccc(Cl)c4)nnc3s2)cc1,-,-,-,-,.,-
CSc1ccccc1NC(=O)c1ccccc1N(C)S(C)(=O)=O,-,-,-,-,-,-
Cn1nnnc1SCC(=O)Nc1nc(-c2ccccc2)c(-c2ccccc2)o1,-,-,391,-,-,-
Cc1ccc2nc(N3CCN(Cc4nnnn4Cc4ccccc4)CC3)c(C#N)cc2c1,-,-,372[fluorescence artefact?],-,-,-
Cc1noc(C)c1COC(=O)c1cc2c3ccccc3n(C)c2s1,-,-,751.4,-,-,-
C=CCNC(=S)NNC(=O)c1cccc(Br)c1,-,-,.,.,.,.
COc1ccc(-c2ccc(C#N)c(SCC(=O)Nc3sc4c(c3C#N)CCC4)n2)cc1,.,.,-,-,-,-
CCC(=O)Nc1cc(OC)c(NC(=O)c2ccccc2)cc1OC,-,-,-,53[fluorescence artefact?],-,64[fluorescence artefact?]
CCOC(=O)CNC(=O)C(Cc1ccccc1)NS(=O)(=O)c1ccc2c(c1)CCC(=O)N2 (stereo not given),.,.,-,85.9,-,-
O=C(N[C@@H](Cc1c[nH]c2ccccc12)C(=O)NC1CC1)c1ccccc1Cl,-,-,.,.,.,.
CCOC(=O)/C=C1\SCC(=O)N1Cc1nnc(-c2ccccc2Br)o1,-,-,-,-,-,59[fluorescence artefact?]
CC(=O)Nc1ccc2nc(-c3cccnc3)[nH]c2c1,.,.,-,-,.,-
O=C(CSc1n[nH]c(-c2ccco2)n1)Nc1sc2c(c1C(=O)Nc1ccccc1)CCCC2,-,-,-,-,-,51
COc1ccc(-n2c(SCC(=O)Nc3sc4c(c3C#N)CCCC4)nnc2-c2ccccc2OC)cc1,.,.,-,-,-,-
Cn1c(=O)c2c(ncn2CCCc2ccccc2)n(C)c1=O,-,-,222,-,-,-
Cc1ccc(C2c3c(oc4ccccc4c3=O)C(=O)N2CCCN2CCOCC2)o1 (stereo not given),-,-,-,-,-,-
